Source: PubChem BioAssay AID1159580 (chemical genetic matrix, 2015)
Several values for one entry are separate records, joined by “and”; a condition that tells them apart may be missing. Equal values may be shown once. About 2,000 (36%) of roughly 5,500 compounds were called active. Inconclusive results (about 18%) are left out. No stated cut-off is given here; in the data, active means normalized growth mostly below about 0.91 (no sharp cut-off); inconclusive means no clear call, values can overlap the other calls; inactive means mostly above about 0.92. This is one part of the list.

Test: chemical genetic growth profiling, strain panel (AID 1159580);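 further: tested at 20 µM; growth read once vehicle control cultures reached saturation at 30 °C; 1 = growth at the plate median or of vehicle wells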
Conditions: S. cerevisiae deletion strains, growth OD

Measured: normalized growth

C#C[C@]1(O)CCC2C3CCC4=Cc5oncc5C[C@]4(C)C3CC[C@@]21C (stereo partly specified)
0.825 (active) and 0.957 (inactive): locus YHR030C, strain SLT2, stronger effect = lower value
inactive: locus YAL021C, strain ccr4, stronger effect = lower value 1.05 | locus YAL026C, strain drs2, stronger effect = lower value 0.977 | locus YAL030W, strain snc1, stronger effect = lower value 0.94 | locus YBL061C, strain skt5, stronger effect = lower value 0.941 | locus YBR009C, strain hhf1, stronger effect = lower value 0.918 | locus YBR021W, strain FUR4, stronger effect = lower value 1.01 | locus YBR023C, strain chs3, stronger effect = lower value 0.958 | locus YBR171W, strain sec66, stronger effect = lower value 0.937 | locus YBR231C, strain swc5, stronger effect = lower value 0.966 | locus YBR279W, strain paf1, stronger effect = lower value 0.969 | locus YCL011C, strain gbp2, stronger effect = lower value 0.97 | locus YCL016C, strain dcc1, stronger effect = lower value 0.996 | locus YCL029C, strain bik1, stronger effect = lower value 0.919 | locus YCL061C, strain MRC1, stronger effect = lower value 0.943 | locus YCL069W, strain vba3, stronger effect = lower value 0.956 | locus YCR088W, strain abp1, stronger effect = lower value 0.943 | locus YDL005C, strain med2, stronger effect = lower value 0.954 | locus YDL035C, strain GPR1, stronger effect = lower value 0.94 | locus YDL040C, strain nat1, stronger effect = lower value 0.958 | locus YDL101C, strain DUN1, stronger effect = lower value 0.906 | locus YDL185W, strain tfp1, stronger effect = lower value 0.932 | locus YDL192W, strain arf1, stronger effect = lower value 0.933 | locus YDR001C, strain nth1, stronger effect = lower value 0.961 | locus YDR069C, strain doa4, stronger effect = lower value 0.96 | locus YDR137W, strain rgp1, stronger effect = lower value 0.859 | locus YDR150W, strain NUM1, stronger effect = lower value 0.929 | locus YDR162C, strain NBP2, stronger effect = lower value 0.866 | locus YDR195W, strain ref2 0.978 | locus YDR297W, strain sur2, stronger effect = lower value 0.937 | locus YDR334W, strain swr1, stronger effect = lower value 0.965 | locus YDR335W, strain msn5, stronger effect = lower value 0.95 | locus YDR388W, stronger effect = lower value 0.957 | locus YEL003W, strain gim4, stronger effect = lower value 0.932 | locus YEL037C, strain rad23, stronger effect = lower value 0.971 | locus YEL061C, strain CIN8 (second series), stronger effect = lower value 0.958 | locus YEL061C, strain CIN8, stronger effect = lower value 0.93 | locus YER015W, strain faa2, stronger effect = lower value 0.961 | locus YER016W, strain bim1, stronger effect = lower value 0.969 | locus YER110C, stronger effect = lower value 0.933 | locus YER111C, strain swi4, stronger effect = lower value 0.978 | locus YER167W, strain BCK2, stronger effect = lower value 0.939 | locus YFR010W, strain ubp6, stronger effect = lower value 0.927 | locus YGL078C, strain dbp3, stronger effect = lower value 0.962 | locus YGL167C, strain pmr1, stronger effect = lower value 0.942 | locus YGL173C, strain kem1, stronger effect = lower value 0.929 | locus YGL227W, strain vid30, stronger effect = lower value 0.958 | locus YGL240W, strain doc1, stronger effect = lower value 0.94 | locus YGL248W, strain PDE1, stronger effect = lower value 0.892 | locus YGL253W, strain hxk2, stronger effect = lower value 0.946 | locus YGR135W, strain pre9, stronger effect = lower value 0.999 | locus YGR252W, strain gcn5, stronger effect = lower value 0.99 | locus YHR013C, strain ard1, stronger effect = lower value 1.01 | locus YHR027C, strain rpn1, stronger effect = lower value 0.979 | locus YHR079C, strain IRE1, stronger effect = lower value 0.964 | locus YHR094C, strain hxt1, stronger effect = lower value 0.939 | locus YHR142W, strain chs7, stronger effect = lower value 0.888 | locus YIL073C, strain SPO22, stronger effect = lower value 0.871 | locus YJL092W, strain hpr5, stronger effect = lower value 0.934 | locus YJL095W, strain BCK1 (second series), stronger effect = lower value 0.976 | locus YJL115W, strain asf1, stronger effect = lower value 0.952 | locus YJL134W, strain LCB3, stronger effect = lower value 0.944 | locus YJL154C, strain vps35, stronger effect = lower value 0.961 | locus YJL164C, strain tpk1, stronger effect = lower value 0.973 | locus YJL168C, strain set2, stronger effect = lower value 0.941 | locus YJL187C, strain SWE1 (second series), stronger effect = lower value 0.904 | locus YJR043C, strain POL32, stronger effect = lower value 0.93
0.729 (active) and 0.973 (inactive): locus YJL095W, strain BCK1, stronger effect = lower value
active: locus YBR229C, strain ROT2, stronger effect = lower value 0.898 | locus YDL074C, strain BRE1, stronger effect = lower value 0.725 | locus YDR101C, strain arx1, stronger effect = lower value 0.887 | locus YDR159W, strain sac3, stronger effect = lower value 0.839 | locus YDR318W, strain mcm21, stronger effect = lower value 0.891 | locus YDR392W, strain spt3, stronger effect = lower value 0.542 | locus YDR502C, strain sam2, stronger effect = lower value 0.887 | locus YER155C, strain BEM2 (second series), stronger effect = lower value 0.828 | locus YER155C, strain BEM2, stronger effect = lower value 0.903 | locus YGL086W, strain mad1, stronger effect = lower value 0.85 | locus YHR079C, strain IRE1 (second series), stronger effect = lower value 0.924 | locus YHR129C, strain ARP1, stronger effect = lower value 0.889 | locus YHR200W, strain rpn10, stronger effect = lower value 0.912 | locus YIL066C, strain RNR3, stronger effect = lower value 0.785 | locus YIL125W, strain kgd1, stronger effect = lower value 0.917 | locus YIR030C, strain dcg1, stronger effect = lower value 0.927 | locus YJL129C, strain trk1, stronger effect = lower value 0.83 | locus YJL166W, strain qcr8, stronger effect = lower value 0.899
